Experimental data published in PubChem BioAssay AID1159580 (chemical genetic matrix, 2015).
Out of some 5,500 compounds screened, about 2,000 (36%) were called active. About 18% were inconclusive and are not listed. No stated cut-off is given here; in the data, active means normalized growth mostly below about 0.91 (no sharp cut-off); inconclusive means no clear call, values can overlap the other calls; inactive means mostly above about 0.92. The list shows a part of the results.

Experiment: chemical genetic growth profiling, strain panel (AID 1159580);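 further: tested at 20 µM; growth read once vehicle control cultures reached saturation at 30 °C; 1 = growth at the plate median or of vehicle wells; lower values mean less growth of the strain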
Details: S. cerevisiae deletion strains, growth OD

Measured: normalized growth

COC(=O)C1C(O)CCC2CN3CCc4c([nH]c5ccccc45)C3CC21 (centres undefined)
inactive: locus YAL040C, strain CLN3, active compounds read low 0.997 | locus YCL061C, strain MRC1 (second series), active compounds read low 1.01 | locus YDR363W, strain ESC2, active compounds read low 1 | locus YER002W, strain NOP16, active compounds read low 1.01 | locus YGR078C, strain PAC10, active compounds read low 1.01 | locus YGR229C, strain SMI1, active compounds read low 1.04 | locus YMR307W, strain GAS1, active compounds read low 1.01 | locus YNL153C, strain GIM3, active compounds read low 0.981 | locus YNL175C, strain NOP13, active compounds read low 1.02 | locus YNL197C, strain WHI3, active compounds read low 0.995 | locus YNL224C, strain SQS1, active compounds read low 1 | locus YNL322C, strain KRE1, active compounds read low 1.03 | locus YOR083W, strain WHI5 (second series), active compounds read low 1 | locus YPL241C, strain CIN2, active compounds read low 1.01
